{"source": "PubChem BioAssay", "data": [{"biological_target": "Torsin-1A (Homo sapiens) (UniProt O14656)", "sequence (O14656 whole entry, looked up)": "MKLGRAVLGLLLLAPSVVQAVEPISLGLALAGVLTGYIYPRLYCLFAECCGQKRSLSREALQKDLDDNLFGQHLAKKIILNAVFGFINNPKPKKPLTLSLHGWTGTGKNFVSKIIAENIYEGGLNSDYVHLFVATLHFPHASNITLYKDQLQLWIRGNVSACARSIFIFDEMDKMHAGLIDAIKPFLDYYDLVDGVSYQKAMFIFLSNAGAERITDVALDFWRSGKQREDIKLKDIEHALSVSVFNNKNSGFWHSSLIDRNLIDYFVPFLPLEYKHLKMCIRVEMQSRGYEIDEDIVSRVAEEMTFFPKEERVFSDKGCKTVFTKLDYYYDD", "assay": "small-molecule binders of mutant TOR1A in lysate, primary screen, cell lysate, small-molecule microarray, COS7 lysate, 635/667 nm fluorescence (AID 1150);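 further: score pools 667 nm emission and signal to noise measuring lysate protein binding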", "settings": "COS7 hTOR1A mutant lysate, 635 nm fluorescence, higher = more signal", "values": [{"smiles": "C[C@]1(C(=O)NC2CC2)c2ccccc2C(=O)N(Cc2cc(F)cc(C(F)(F)F)c2)[C@H]1c1ccc(CO)cc1", "composite z-score": 0.416}, {"smiles": "O=C(CS)NCCCCCCNC(=O)[C@H]1C[C@H]2C(=O)NCC(=O)N2[C@H]1c1cccc(OCCO)c1", "composite z-score": 0.442}, {"smiles": "COC(=O)[C@@]1(Cc2ccc(OC)cc2)[C@H]2c3cc(C(=O)N(C)C)n(Cc4c(CO)[nH]cc(C)c4=O)c3C[C@H]2CN1C(=O)c1ccccc1", "composite z-score": 0.461}, {"smiles": "COCCCNC(=O)[C@@]1(Cc2ccccc2I)c2ccccc2C(=O)N(C2CCCCC2)[C@H]1c1ccc(CO)cc1", "composite z-score": 0.646}, {"smiles": "COC(=O)[C@@]1(Cc2ccc(OC)cc2)[C@@H]2[C@@H](CC(=O)[C@H]2CC(=O)C(=O)N(C)C)CN1C(=O)c1ccccc1", "composite z-score": 0.452}, {"smiles": "C=C(C(=O)CC[C@@H](OC(=O)c1ccccc1-c1ccccc1C(=O)O)c1cccc(OCCO)c1)C(C)C", "composite z-score": 1.59}, {"smiles": "CC(C)C[C@@H]1NC(=O)[C@H]2C[C@@H](C(=O)O)[C@@H](c3cccc(OCCO)c3)N2C1=O", "composite z-score": 2.17}, {"smiles": "Cc1ccc(S[C@]2(C(=O)NCc3ccccc3)CC(=O)N(Cc3ccccc3C(F)(F)F)[C@@H]2c2ccc(CO)cc2I)cc1", "composite z-score": -0.45}, {"smiles": "CC(C)N1CC=CC23O[C@@H]4/C=C\\CCCOC(=O)C4[C@H]2C(=O)N(C(C)CO)[C@@H]3C1=O", "note": "(stereo partly drawn)", "composite z-score": -0.913}, {"smiles": "COC(=O)Cn1c(C(=O)N(C)C)cc2c1C[C@H]1CN(C(=O)c3ccccc3)[C@@](Cc3ccccc3)(C(=O)OC)[C@@H]21", "composite z-score": 0.541}, {"smiles": "COc1c(C)cc(-c2cc3c(c(CCc4ccccc4)n2)[Si](C(C)C)(C(C)C)O[C@H]3c2ccccc2)cc1C", "composite z-score": -0.554}, {"smiles": "CCCCCN1CC=CC23O[C@@H]4/C=C\\CCCOC(=O)C4[C@H]2C(=O)N(CCCCCO)[C@@H]3C1=O", "note": "(stereo partly drawn)", "composite z-score": -1.09}, {"smiles": "C[C@]1(C(=O)NCC(F)(F)F)c2ccccc2C(=O)N(Cc2cc(C(F)(F)F)cc(C(F)(F)F)c2)[C@H]1c1ccc(CO)cc1", "composite z-score": -0.34}, {"smiles": "COC(=O)C[C@H]1O[C@]2(C(=O)N(C)c3ccccc32)[C@@H](C)[C@@H]1[Si](C)(C)c1ccccc1", "composite z-score": 0.395}, {"smiles": "COc1ccc([Si](C)(C)[C@H]2[C@H](CC(=O)N3CCC[C@H]3CO)O[C@@]3(C(=O)N(C)c4ccccc43)[C@@H]2C)cc1", "composite z-score": 0.732}, {"smiles": "COCCOC(=O)N1C(=O)[C@@]2(c3cc(C#CCC(C(=O)OC)C(=O)OC)ccc31)[C@H](C(=O)N1CCc3cc(OC)c(OC)cc3C1)[C@H]1C(=O)O[C@H](c3ccccc3)[C@H](c3ccccc3)N1[C@@H]2c1ccccc1OCCO", "composite z-score": 0.949}, {"smiles": "O=C1C2C=CC(C(O)C(c3ccccc3)c3ccccc3)N(Nc3ccccc3F)C2C(=O)N1c1ccccc1", "note": "(stereo not drawn)", "composite z-score": 0.895}, {"smiles": "CC1C2C(CCCO)=CC(C3C(=O)N(C(N)=O)C(=O)C23)N1Cc1cccc(OC(F)(F)F)c1", "note": "(stereo not drawn)", "composite z-score": 0.6}, {"smiles": "CN(C)CCCC[C@@H]1NC(=O)[C@H]2C[C@@H](C(=O)NCCCCCCNC(=O)CS)[C@@H](c3cccc(OCCO)c3)N2C1=O", "composite z-score": 0.767}, {"smiles": "CCCC1(C(=O)OC)C=C2C(=C(C(C)C)C(=O)C2C)CN1", "note": "(stereo not drawn)", "composite z-score": 0.29}, {"smiles": "CCCCCCc1nc(Cc2cc(OC)c(OC)c(OC)c2)c(C)c2c1[Si](C(C)C)(C(C)C)OC2", "composite z-score": 0.0486}, {"smiles": "COc1c(C)cc(-c2nc(-c3ccccc3)c3c(c2C)CO[Si]3(C(C)C)C(C)C)cc1C", "composite z-score": 0.0463}, {"smiles": "[N-]=[N+]=Nc1ccccc1C[C@]1(C(=O)N2CCCCC2)N=C(c2ccc(OCCCO)cc2)O[C@H]1c1ccccc1", "composite z-score": 0.402}]}, {"tested_on": "Sonic hedgehog protein (Shh)", "assay": "small-molecule binders of Shh protein, primary screen, biochemical, small-molecule microarray, 635/667 nm fluorescence (AID 1151);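 further: Shh protein binding to compounds spotted on small-molecule microarray slides; score combines spot fluorescence intensity with signal-to-noise across triplicate slides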", "settings": "small-molecule microarray binding, 635 nm fluorescence; higher = more signal", "values": [{"smiles": "COc1cc(Cc2cc3c(c(CCc4ccccc4)n2)[Si](C(C)C)(C(C)C)O[C@H]3c2ccccc2)cc(OC)c1OC", "composite z-score": -0.418}, {"smiles": "C[C@]12C(=O)N(CCO)[C@@H]3C(=O)N(c4ccc(Cl)cc4)CC=CC31O[C@@H]1/C=C\\CCCOC(=O)C12", "note": "(stereo partly drawn)", "composite z-score": 1.18}, {"smiles": "COc1cc2c(cc1O)C(C)N(Cc1sc3ccccc3c1Cl)CC2", "note": "(stereo not drawn)", "composite z-score": -0.985}, {"smiles": "CN1C(=O)C2C=CC(C(O)c3ccc([N+](=O)[O-])cc3)N(Nc3ccccc3)C2C1=O", "note": "(stereo not drawn)", "composite z-score": -0.0538}, {"smiles": "COC(=O)[C@@]1(Cc2ccc(F)cc2)[C@H]2c3cc(C(=O)N(C)C)n(CCF)c3C[C@H]2CN1C(=O)c1ccccc1", "composite z-score": -0.447}, {"smiles": "O=C/C=C/c1ccc(-c2ccccc2)cc1", "composite z-score": 0.083}, {"smiles": "C=C(C(=O)CC[C@@H](OC(=O)c1ccccc1-c1ccccc1C(=O)O)c1ccc(OCCO)cc1)C(C)C", "composite z-score": 2.1}, {"smiles": "COc1ccc(C#Cc2ccc3c(c2)[C@]2(C(=O)N3)[C@H](c3ccccc3OCCO)N3[C@H](c4ccccc4)[C@H](c4ccccc4)OC(=O)[C@H]3[C@@H]2C(=O)NC[C@H](O)c2ccccc2)cc1", "composite z-score": 1.72}, {"smiles": "O=C1NC(=O)C2C1C=CC(C(O)c1ccc(F)cc1)N2Nc1ccc(Cl)cc1Cl", "note": "(stereo not drawn)", "composite z-score": -0.354}, {"smiles": "C[C@@]1([C@@H](NS(=O)(=O)c2cccc3cccnc23)c2ccc(-c3ccccc3)cc2)C[C@H]1C1CCCCC1", "composite z-score": -0.517}, {"smiles": "O=C1N(Cc2ccccc2)c2ccccc2C[C@@]12N=C(c1ccc(OCCCO)cc1)O[C@H]2c1ccccc1", "composite z-score": 1.34}, {"smiles": "COc1ccc(NN2C(C(O)c3ccccc3)C=CC3C(=O)N(C4CCCCC4)C(=O)C32)cc1", "note": "(stereo not drawn)", "composite z-score": 0.871}, {"smiles": "C[C@]1(C(=O)NC2CC2)c2ccccc2C(=O)N(Cc2cc(F)cc(C(F)(F)F)c2)[C@H]1c1ccc(CO)cc1", "composite z-score": 1.62}, {"smiles": "O=C(CS)NCCCCCCNC(=O)[C@H]1C[C@H]2C(=O)NCC(=O)N2[C@H]1c1cccc(OCCO)c1", "composite z-score": 1.54}, {"smiles": "COC(=O)[C@@]1(Cc2ccc(OC)cc2)[C@H]2c3cc(C(=O)N(C)C)n(Cc4c(CO)[nH]cc(C)c4=O)c3C[C@H]2CN1C(=O)c1ccccc1", "composite z-score": -0.532}, {"smiles": "COCCCNC(=O)[C@@]1(Cc2ccccc2I)c2ccccc2C(=O)N(C2CCCCC2)[C@H]1c1ccc(CO)cc1", "composite z-score": 1.04}, {"smiles": "COC(=O)[C@@]1(Cc2ccc(OC)cc2)[C@@H]2[C@@H](CC(=O)[C@H]2CC(=O)C(=O)N(C)C)CN1C(=O)c1ccccc1", "composite z-score": 0.326}, {"smiles": "C=C(C(=O)CC[C@@H](OC(=O)c1ccccc1-c1ccccc1C(=O)O)c1cccc(OCCO)c1)C(C)C", "composite z-score": 1.95}, {"smiles": "CC(C)C[C@@H]1NC(=O)[C@H]2C[C@@H](C(=O)O)[C@@H](c3cccc(OCCO)c3)N2C1=O", "composite z-score": 1.42}, {"smiles": "Cc1ccc(S[C@]2(C(=O)NCc3ccccc3)CC(=O)N(Cc3ccccc3C(F)(F)F)[C@@H]2c2ccc(CO)cc2I)cc1", "composite z-score": -0.26}, {"smiles": "CC(C)N1CC=CC23O[C@@H]4/C=C\\CCCOC(=O)C4[C@H]2C(=O)N(C(C)CO)[C@@H]3C1=O", "note": "(stereo partly drawn)", "composite z-score": -0.413}, {"smiles": "COC(=O)Cn1c(C(=O)N(C)C)cc2c1C[C@H]1CN(C(=O)c3ccccc3)[C@@](Cc3ccccc3)(C(=O)OC)[C@@H]21", "composite z-score": -0.535}, {"smiles": "COc1c(C)cc(-c2cc3c(c(CCc4ccccc4)n2)[Si](C(C)C)(C(C)C)O[C@H]3c2ccccc2)cc1C", "composite z-score": -0.11}, {"smiles": "CCCCCN1CC=CC23O[C@@H]4/C=C\\CCCOC(=O)C4[C@H]2C(=O)N(CCCCCO)[C@@H]3C1=O", "note": "(stereo partly drawn)", "composite z-score": -0.0251}, {"smiles": "C[C@]1(C(=O)NCC(F)(F)F)c2ccccc2C(=O)N(Cc2cc(C(F)(F)F)cc(C(F)(F)F)c2)[C@H]1c1ccc(CO)cc1", "composite z-score": -0.21}, {"smiles": "COC(=O)C[C@H]1O[C@]2(C(=O)N(C)c3ccccc32)[C@@H](C)[C@@H]1[Si](C)(C)c1ccccc1", "composite z-score": 1.65}, {"smiles": "COc1ccc([Si](C)(C)[C@H]2[C@H](CC(=O)N3CCC[C@H]3CO)O[C@@]3(C(=O)N(C)c4ccccc43)[C@@H]2C)cc1", "composite z-score": 1.54}, {"smiles": "COCCOC(=O)N1C(=O)[C@@]2(c3cc(C#CCC(C(=O)OC)C(=O)OC)ccc31)[C@H](C(=O)N1CCc3cc(OC)c(OC)cc3C1)[C@H]1C(=O)O[C@H](c3ccccc3)[C@H](c3ccccc3)N1[C@@H]2c1ccccc1OCCO", "composite z-score": 1.73}, {"smiles": "O=C1C2C=CC(C(O)C(c3ccccc3)c3ccccc3)N(Nc3ccccc3F)C2C(=O)N1c1ccccc1", "note": "(stereo not drawn)", "composite z-score": 0.868}, {"smiles": "CC1C2C(CCCO)=CC(C3C(=O)N(C(N)=O)C(=O)C23)N1Cc1cccc(OC(F)(F)F)c1", "note": "(stereo not drawn)", "composite z-score": 0.396}, {"smiles": "CN(C)CCCC[C@@H]1NC(=O)[C@H]2C[C@@H](C(=O)NCCCCCCNC(=O)CS)[C@@H](c3cccc(OCCO)c3)N2C1=O", "composite z-score": 0.871}, {"smiles": "CCCC1(C(=O)OC)C=C2C(=C(C(C)C)C(=O)C2C)CN1", "note": "(stereo not drawn)", "composite z-score": -0.182}, {"smiles": "CCCCCCc1nc(Cc2cc(OC)c(OC)c(OC)c2)c(C)c2c1[Si](C(C)C)(C(C)C)OC2", "composite z-score": 0.372}, {"smiles": "COc1c(C)cc(-c2nc(-c3ccccc3)c3c(c2C)CO[Si]3(C(C)C)C(C)C)cc1C", "composite z-score": 0.419}, {"smiles": "[N-]=[N+]=Nc1ccccc1C[C@]1(C(=O)N2CCCCC2)N=C(c2ccc(OCCCO)cc2)O[C@H]1c1ccccc1", "composite z-score": 1.05}]}]}
